# Screens as filed in PubChem.
# FBW7 act = activators of human E3 ligase FBW7; 650,000 compounds, 0.13% hits; AlphaScreen FBW7–phospho-cyclin E peptide binding, activator screen; AID 1259310; normalized activity (activation), % at 26.1 µM; in the data active means normalized activity above about 1.9%;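 further: purified mutant Fbw7 with reduced substrate affinity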
# MITF inh = blocks human microphthalmia-associated transcription factor; inhibition, % at 2.6 µM; 650,000 compounds, 0.91% hits; O75030; AlphaScreen MITF homodimerization, bead proximity signal; in the data active means inhibition above about 50%
# TEAD-YAP inh = TEAD-YAP interaction inhibition. inhibition, % at 9.12 µM. 640,000 compounds, 1.4% hits. AID 1259422. HEK-TIYL cells, TEAD-Gal4/YAP UAS-luciferase luminescence; in the data active means inhibition above about 32%
# GPR151 ag = activators of human GPR151; Q8TDV0; 650,000 compounds, 1% hits; AID 1508602; PathHunter beta-arrestin GPR151 cells, luminescence; activation, % at 11.2 µM; in the data active means activation above about 4.9%
# Target sequence (Q8TDV0 whole entry, looked up): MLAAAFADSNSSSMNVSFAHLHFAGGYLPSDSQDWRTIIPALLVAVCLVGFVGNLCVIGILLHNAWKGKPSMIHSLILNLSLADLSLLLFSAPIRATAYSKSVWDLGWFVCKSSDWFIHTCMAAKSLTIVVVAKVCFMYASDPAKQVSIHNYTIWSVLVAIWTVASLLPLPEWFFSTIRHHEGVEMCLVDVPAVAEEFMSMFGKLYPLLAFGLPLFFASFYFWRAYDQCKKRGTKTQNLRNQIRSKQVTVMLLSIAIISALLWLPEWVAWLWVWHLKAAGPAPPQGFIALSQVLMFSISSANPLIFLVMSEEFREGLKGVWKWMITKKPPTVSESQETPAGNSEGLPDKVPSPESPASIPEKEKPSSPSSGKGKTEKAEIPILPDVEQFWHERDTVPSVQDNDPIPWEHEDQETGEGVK
# MITF confirm = confirmation of human MITF inhibitors; inhibition, % at 2.6 µM; shares compounds with MITF inh; AlphaScreen MITF homodimerization, biotin/His-MITF beads; AID 1259372; 4,700 compounds, 16% hits;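 active means inhibition above a cutoff derived from the DMSO control wells, cut at about 28% in these data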;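 further: inhibitors lower the bead chemiluminescence by keeping MITF from dimerizing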
# AS interf ctr = optically interferes with AlphaScreen signal. shares compounds with MITF inh. LysRS AlphaScreen counterscreen, signal interference, triplicate. inhibition, % at 2.6 µM. 4,700 compounds, 7.6% hits. AID 1259376;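 active means inhibition above a cutoff derived from the DMSO control wells, cut at about 30% in these data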
# Hits are given with their value; – = inactive; · = no result shown. Compounds with a hit are over-represented: about 3.5% of the library has one in this group of screens.
SMILES,FBW7 act,MITF inh,TEAD-YAP inh,GPR151 ag,MITF confirm,AS interf ctr
CC(=O)N[C@H]1[C@H](Oc2ccc(Cl)cc2Cl)O[C@H](CO)[C@@H](O)[C@@H]1O,–,–,–,–,·,·
Cc1cccc(Cl)c1OCCOCCNCCN,–,61,–,–,–,–
O=C(c1ccccc1F)N1CCN(Cc2ccc(Cl)cc2)CC1,–,56,–,–,–,–
O=C(CN1C(=O)c2cccc([N+](=O)[O-])c2C1=O)OCc1ccc(C(=O)c2ccccc2)cc1,–,–,–,–,·,·
Cn1c(-c2ccc(F)cc2)cnc1NCc1cccc(F)c1,–,53,–,–,–,–
NNc1nc(NN)nc(Nc2ccccc2)n1,–,65,–,–,97,100
O=[N+]([O-])c1ccc(N2CCCc3ccccc32)c([N+](=O)[O-])c1,–,61,–,–,47,40
O=C(c1cccc2ccccc12)N1CCN(Cc2cccc([N+](=O)[O-])c2)CC1,–,76,–,–,–,–
COCCNC(=O)CCC1CCN(C(=O)CCOc2ccccc2)CC1,–,–,–,–,·,·
Cc1ccc(CNC(=O)c2nnn(-c3ccc(OC(F)(F)F)cc3)c2N)cc1,–,–,–,–,·,·
Fc1ccccc1OCCN1CCN(Cc2ccccc2)CC1,–,73,–,–,–,–
CCCCOc1ccc(NC(=O)C2CCCCC2C(=O)O)cc1 (centres undefined),–,–,–,–,·,·
O=C(O)c1cccc(NS(=O)(=O)c2cccc(C(=O)Nc3ccccc3)c2)c1,–,51.2,–,–,–,–
COc1ccc(-c2cc(NCCCN3CCCC3=O)ncn2)cc1,–,–,–,–,·,·
CCC(C)(C(=O)NC1CCCC1)N(Cc1ccco1)C(=O)CNC(C)=O (centres undefined),–,–,–,–,·,·
Cc1ccc2nc(SCc3cn4ccccc4n3)[nH]c2c1,–,–,–,–,·,·
O=C1ON=C(c2ccccc2)/C1=C/c1c(OCc2ccc(Cl)cc2)ccc2ccccc12,–,–,–,–,·,·
COc1cccc(CC(C2CCN(C(=O)CSC)CC2)N(C)Cc2ccccn2)c1 (centres undefined),–,52.2,–,–,–,33.6
O=C1CCCN1C(=O)CN1CCOCC1,–,53.2,–,–,–,–
CCOC(=O)CCCCC(=O)c1c(C)n(C(=O)c2ccc(N3C(=O)CCC3=O)cc2)c(=O)n1C(=O)c1ccc(N2C(=O)CCC2=O)cc1,–,106.7,–,–,107.0,88.2
O=C1NC(=S)NC(=O)C1=Cc1cccc(OCc2ccc(C(=O)O)cc2)c1,–,–,–,–,·,·
Oc1c(C(Nc2ncccn2)c2ccco2)ccc2cccnc12 (centres undefined),–,–,–,–,·,·
COCCn1nnnc1C(c1ccc(Cl)cc1)N1CCSCC1 (centres undefined),–,66.3,–,–,–,–
Cc1ccccc1/C=C1\N=C(c2cc(C3=N/C(=C/c4ccccc4C)C(=O)O3)cc(C3=N/C(=C/c4ccccc4C)C(=O)O3)c2)OC1=O,–,58.7,–,–,45.7,–
Cc1ccccc1OCC(=O)Nc1ccc([N+](=O)[O-])cc1Cl,–,54.0,–,–,–,–
SMILES,FBW7 act,MITF inh,TEAD-YAP inh,GPR151 ag,MITF confirm,AS interf ctr
COCCNCCOCCOc1cccc(Cl)c1Cl,–,–,–,–,·,·
Cc1cc2nccc(NC(=O)c3c(F)cccc3F)n2n1,–,–,–,–,·,·
COc1ccc(CN2CCN(Cc3ccc(OC)cc3OC)CC2)c(OC)c1,–,72.2,–,–,–,–
Cc1ccc(OCCN2CCOCC2)c(Br)c1,–,64,–,–,–,–
CCn1c(CN2CCN(c3ccc(F)cc3)CC2)nc2c1c(=O)n(C)c(=O)n2C,–,–,–,–,·,·
CCc1ccc(C(=O)NC(C(=O)NCC2CCCO2)C(C)C)cc1 (centres undefined),–,67,–,–,–,–
CCCn1cnc2cc(NCc3cc(OC)c(OC)c(OC)c3)ccc21,–,–,–,–,·,·
Cc1cc(OCCN2CCOCC2)ccc1C(C)C,–,59,–,–,–,–
CCN(CC)S(=O)(=O)c1cc(C(=O)Nc2ccc(Cl)cc2)ccc1Br,–,72,–,–,–,–
COc1cccc(CN2CCSCC2)c1OC,–,–,–,–,·,·
O=C(Cc1csc(N2CCOCC2)n1)NNC(=S)Nc1ccc(Cl)cc1Cl,–,–,–,–,·,·
